For 36 molecules, composite z-score results are on record in PubChem BioAssay.

Molecules are shown by their SMILES.

The target of the first test is Left-right determination factor 2 (Homo sapiens) (UniProt O00292). Description: LEFTY2 binders on small-molecule microarrays, primary screen, biochemical, small-molecule microarray, 635 nm fluorescence scan (AID 1110). The following applies: LEFTY2 binding, higher = more signal.
Chain of Left-right determination factor 2 (Homo sapiens) (O00292 whole entry, looked up): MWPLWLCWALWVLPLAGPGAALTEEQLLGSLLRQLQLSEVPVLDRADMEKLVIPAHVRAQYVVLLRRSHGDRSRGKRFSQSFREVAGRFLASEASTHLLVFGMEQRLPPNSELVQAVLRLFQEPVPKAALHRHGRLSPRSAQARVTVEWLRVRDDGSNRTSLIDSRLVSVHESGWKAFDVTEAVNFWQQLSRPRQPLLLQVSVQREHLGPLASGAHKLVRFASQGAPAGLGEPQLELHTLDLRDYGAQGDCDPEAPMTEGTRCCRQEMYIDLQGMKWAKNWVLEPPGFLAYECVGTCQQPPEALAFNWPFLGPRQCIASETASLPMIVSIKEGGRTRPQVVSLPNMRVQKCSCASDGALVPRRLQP
`CC(C)[C@H]1COC(=O)N1C(=O)[C@H]1[C@@H](c2ccccc2)N(c2ccccc2)O[C@@H]1C` gave a composite z-score of 0.729.
For `O=C1O[C@@H](c2ccccc2)[C@@H](c2ccccc2)N2[C@@H](c3ccc(O)cc3)[C@]3(C(=O)Nc4ccc(C#CCCO)cc43)[C@@H](C(=O)O)[C@H]12`, the composite z-score is -0.233.
`Cc1ccc(S[C@]2(C(=O)NCCCN(C)C)CC(=O)N(C(C)C)[C@@H]2c2ccc(CO)cc2I)cc1` gave a composite z-score of -0.829.
`Cc1ccc(N2C(=O)c3ccccc3[C@](C)(C(=O)NCCN3CCOCC3)[C@@H]2c2ccc(CO)cc2)nc1`: the composite z-score was -1.28.
On the same count and under the same terms, under `COC(=O)C(CC#Cc1ccc2c(c1)[C@]1(C(=O)N2)[C@H](C(=O)N2CCCCCCC2)[C@H]2C(=O)O[C@H](c3ccccc3)[C@H](c3ccccc3)N2[C@@H]1c1ccccc1OCCO)C(=O)OC` stands 1.8.

Another test deals with Calmodulin-1 (Homo sapiens) (UniProt P0DP23). Nature of the test: CALM1 binders on microarrays, EGTA buffer, profiling panel, biochemical, small-molecule microarray, Cy5-labelled CALM1 (AID 1111).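 Note: labelled calmodulin applied in Tris saline Tween buffer holding calcium plus EGTA and DTT.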 The following applies: Cy5-CALM1 binding fluorescence, higher = more signal.
`Oc1ccc2cc[n+](Cc3cccc(OC(F)(F)F)c3)cc2c1` returned a composite z-score of -0.582.
`CC1CC/C=C\[C@H]2OC34C=CCN(CCN5CCOCC5)C(=O)[C@H]3N(CCCCCO)C(=O)[C@@H]4C2C(=O)O1` (stereo partly specified) showed a composite z-score of -1.87.
`C=C(C(=O)CC[C@@H](OC(=O)c1cccnc1)c1ccc(CO)o1)C(C)C`: the composite z-score is -0.478.
In the case of `C=CCC(OC(C)=O)[C@@H]1[C@@H](N(Cc2cc3ccccc3o2)C(=O)c2cccc3ccccc23)c2cc(OCCCO)ccc2N1C(=O)Cc1ccc(OC)cc1` (stereo partly specified), the composite z-score is -0.158.
Molecule `C=CCN1C(=O)[C@]2(COC(c3ccc(OCCCO)cc3)=N2)Cc2ccccc21` displayed a composite z-score of -0.0567.
Still for that read-out and setting: the value for `O=C(NCc1ccccc1)[C@@H]1c2ccccc2C(=O)N(C2CCCCC2)[C@H]1c1ccc(CO)cc1` was -0.576.
In turn, `[N-]=[N+]=NCc1ccccc1C[C@@]1(C(=O)NCc2ccccc2)N=C(c2ccc(OCCCO)cc2)O[C@@H]1c1ccccc1CN=[N+]=[N-]` gave a composite z-score of 1.51.
Same read-out and setting: the value for `CCOC(=O)C=Cc1cccc(OC)c1O` was 0.155.
As for `CN(C)CCCC[C@@H]1NC(=O)[C@H]2C[C@@H](C(=O)NCCCCCNC(=O)CS)[C@@H](c3ccc(O)cc3)N2C1=O`, the composite z-score was -0.0462.
In the case of `COC(=O)[C@@]1(Cc2ccccc2)[C@H]2c3cc(C(=O)N(C)C)n(Cc4cc(F)c(F)c(F)c4)c3C[C@H]2CN1C(=O)c1ccccc1`, the composite z-score is 1.39.
For `C=C(C)[C@@H]1CC=C(C(O)C2C=CC3C(=O)N(Cc4ccccc4)C(=O)C3N2n2cnnc2)CC1` (stereo partly specified), the composite z-score is 0.133.
On to `O=C(NCCN1CCOCC1)[C@@H]1c2ccccc2C(=O)N(Cc2cc(F)cc(C(F)(F)F)c2)[C@H]1c1ccc(CO)cc1`, for which the composite z-score is -0.346.
As for `O=C1O[C@H](c2ccccc2)[C@H](c2ccccc2)N2[C@H]1[C@@H](C(=O)NC[C@H](O)c1ccccc1)[C@]1(C(=O)Nc3ccc(C#CC4(O)CCCCCC4)cc31)[C@H]2c1ccccc1OCCO`, the composite z-score was 0.9.
As to `C=C(/C(=C/C[C@@H](OC(=O)c1ccncc1)c1ccc(CO)o1)c1cc(C(=O)OC)ccc1OC)C(C)C`, the composite z-score was 0.224.
On the same count and under the same terms, under `COc1ccc([Si](C)(C)[C@@H]2[C@@H](CCO)O[C@]3(C(=O)N(Cc4ccccc4)c4ccc(N(C=O)c5ccccc5)cc43)[C@H]2C)cc1` stands 0.194; under `CCCCCCC#C[Si](O[C@H](c1ccccc1)c1cn([C@H](C)c2ccccc2)nn1)(C(C)C)C(C)C`, -0.193.
In turn, `[N-]=[N+]=NCc1ccccc1[C@@H]1OC(c2ccc(OCCCO)cc2)=N[C@]1(Cc1ccccc1)C(=O)O` returned a composite z-score of 1.14.
As to `CCCC[C@@H]1C[C@H]1[C@@H](NC(=O)c1ccccc1)c1ccc(-c2ccccc2)cc1`, the composite z-score stood at 0.232.
Regarding `Cc1ccc(S[C@]2(C(=O)NCCN3CCOCC3)CC(=O)N(C3CCCCC3)[C@@H]2c2ccc(CO)cc2)cc1`, the composite z-score came out at 1.06.
On the same count and under the same terms, under `CC(C)NC(=O)[C@@]1(c2ccc([N+](=O)[O-])cc2)CC(=O)N(C(C)C)[C@@H]1c1ccc(CO)cc1` stands -0.678.
In turn, `C=CCN1Cc2ccccc2C[C@@]2(COC(c3ccc(OCCCO)cc3)=N2)C1=O` gave a composite z-score of 0.175.
On the same count and under the same terms, under `COCCn1c(C(=O)N2CCCC2)cc2c1C[C@H]1CN(C(=O)c3ccccc3)[C@@](Cc3ccc(OC)cc3)(C(=O)OC)[C@@H]21` stands 2.67.
As to `C=C[C@@H](C)[C@@H](OC(=O)Nc1ccc(OC)cc1)c1ccc(O)c2ccccc12`, the composite z-score was -0.27.
Take `COCCOC(=O)N1C(=O)[C@@]2(c3ccccc31)[C@H](C(=O)N1CCCCCCC1)[C@H]1C(=O)O[C@H](c3ccccc3)[C@H](c3ccccc3)N1[C@@H]2c1ccccc1OCCO`: the composite z-score was 2.43.
Take `COCCn1c(C(=O)N(C)C)cc2c1C[C@H]1CN(C(=O)c3ccccc3)[C@@](Cc3ccc(F)cc3)(C(=O)OC)[C@@H]21`: the composite z-score came to 0.487.
Molecule `CC(C)N1C(=O)c2ccccc2[C@](C)(C(=O)NCCCN(C)C)[C@@H]1c1ccc(CO)cc1` registered a composite z-score of 0.0958.
On the same count and under the same terms, under `O=C1C2C=CC(C(O)c3ccc(-c4ccccc4)s3)N(Nc3ccccc3F)C2C(=O)N1c1ccccc1` (stereo unspecified) stands 1.95.
`CN1C(=O)C2C(C1=O)C1C=C(c3ccc(CO)cc3)C2C(C2CC2)N1Cc1sc2ccccc2c1Cl` (stereo unspecified): the composite z-score worked out at 2.06.
Molecule `CO[C@H]1O[C@H](CO)[C@@H](OC(=O)Nc2ccc3c(c2)OCO3)[C@H](OC(=O)Nc2ccc3c(c2)OCO3)[C@H]1OC(=O)Nc1ccc2c(c1)OCO2` registered a composite z-score of 1.52.
Take `C=CC[C@]1(C(=O)NCCN2CCOCC2)N=C(c2ccc(OCCCO)cc2)O[C@H]1c1ccccc1N=[N+]=[N-]`: the composite z-score is 1.34.
Molecule `C=CCNC(=O)[C@@H]1[C@H]2C(=O)O[C@H](c3ccccc3)[C@H](c3ccccc3)N2[C@H](c2ccccc2OCCO)[C@@]12C(=O)N(C(=O)OCCOC)c1ccc(C#CCC(C(=O)OC)C(=O)OC)cc12` returned a composite z-score of 2.23.
The molecule `CC(C)[C@H]1COC(=O)N1C(=O)[C@H]1[C@@H](c2ccccc2)N(c2ccccc2)O[C@@H]1C` returned a composite z-score of 0.35.
`O=C1O[C@@H](c2ccccc2)[C@@H](c2ccccc2)N2[C@@H](c3ccc(O)cc3)[C@]3(C(=O)Nc4ccc(C#CCCO)cc43)[C@@H](C(=O)O)[C@H]12` displayed a composite z-score of 2.19.
In turn, `Cc1ccc(S[C@]2(C(=O)NCCCN(C)C)CC(=O)N(C(C)C)[C@@H]2c2ccc(CO)cc2I)cc1` returned a composite z-score of 0.314.
As to `Cc1ccc(N2C(=O)c3ccccc3[C@](C)(C(=O)NCCN3CCOCC3)[C@@H]2c2ccc(CO)cc2)nc1`, the composite z-score was -0.597.
As to `COC(=O)C(CC#Cc1ccc2c(c1)[C@]1(C(=O)N2)[C@H](C(=O)N2CCCCCCC2)[C@H]2C(=O)O[C@H](c3ccccc3)[C@H](c3ccccc3)N2[C@@H]1c1ccccc1OCCO)C(=O)OC`, the composite z-score was 3.11.
